# Results: PubChem BioAssay AID1345083 (National Center for Advancing Translational Sciences (NCATS), 2018)
# Hit rate of the full screen: of about 94,000 compounds, about 6,200 (6.6%) were called active. About 31% were inconclusive and are not listed. Only a selection was taken, and actives are over-represented in it overall. Values without a mark were called inactive. Calls follow the shape of the dose curve; as a rule, active = well fitted inhibition curve with a large enough effect; inconclusive = small, poorly fitted or top-dose-only effect; inactive = flat fitted curve, though single readings scatter.
# Assay: Cytotoxic Profiling in HEK 293 Cell Line of Diverse Libraries Using Quantitative High-Throughput Screening; also: nearly all actives have a fitted effect of over 60% in size
# Details: HEK 293 viability, ATP luminescence (CellTiter-Glo), 48-72 h; series mostly up to 115 µM; activity change, negative = cytotoxicity: at the top concentration
# Summary of the method: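 HEK 293 seeded at 250 cells/well receive compound via pintool. After 48 or 72 hr at 37 degree Celsius, 5% CO2 and 95% humidity, CellTiter-Glo is dispensed and luminescence read following 10 min at room temperature.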
# % is scaled to controls: 0 for no effect and ±100 for the full control effect; potency is read from the fitted curve at half-maximal effect.
SMILES,"activity change, negative = cytotoxicity",Potency,outcome
Cc1cccc(-c2cccc(CN3CCC(NC(=O)Nc4ccccc4)CC3)c2)c1,–,22.4 µM (active),–
COc1ccccc1C(=O)N1CCN(c2cc(C(F)(F)F)ncn2)CC1,-26.2%,–,–
Cc1cccc(-c2noc([C@@H]3Cc4nc[nH]c4CN3C(=O)CCC(=O)O)n2)c1,2.48% [at 172 µM],–,–
COc1ccc(C(=O)N2CCCC(n3cc(-c4nc(C5CC5)no4)nn3)C2)cc1 (stereo not given),-16.6%,–,–
O=S(=O)(c1ccccc1)N1CCC(CCOc2ccccc2)C1 (stereo not given),–,79.4 µM (active),–
CC(C)NC(=O)NC1CCN(c2ccc3nnc(-c4ccccc4)n3n2)C1 (stereo not given),-25.3%,–,–
O=C(c1ccccn1)N1CCCC(c2nc(CCOCC3CCOCC3)no2)C1 (stereo not given),-18.8%,–,–
CS(=O)(=O)N1CCC(C2CCN(C(=O)Cc3cccs3)C2)CC1 (stereo not given),-7.95%,–,–
CC(C)c1nc(CCNC(=O)[C@H]2CNC[C@@H](C(=O)N3CCCC3)C2)cs1,-4.75%,–,–
Cc1cnc(C2CCC2)n1CC1CCN(C(=O)c2ccncc2)C1 (stereo not given),0.823%,–,–
COc1ccccc1-c1ccc(CN2CCC(NC(=O)c3ccc(Cl)nc3)C2)cc1 (stereo not given),–,50.1 µM (active),–
CN(C)C(=O)C1=NOC2CN(C(=O)c3ccn(C)n3)CC12 (stereo not given),–,–,inactive [at 172 µM]
CN(C)C(=O)C1CN(C(=O)c2ccccc2Cl)CC12CCOCC2 (stereo not given),-0.809%,–,–
CC1(COCC2CC2)COc2ccc(C(=O)NCc3cccnc3)cc2N1 (stereo not given),-25.1% [at 172 µM],–,–
COC[C@@H]1CN(C(=O)c2ccc3ncccc3c2)C[C@H]1c1nc(C)no1,-0.388%,–,–
CCCc1nc(NCC(c2ccccn2)N2CCOCC2)c2cnn(C)c2n1 (stereo not given),-0.509%,–,–
COc1ccccc1Nc1cnc2ccc(-c3ccc(OC)c(OC)c3)nn12,–,11.2 µM (active),–
CCOc1ccc(CC(=O)N2CCC(Cc3nc(-c4cnccn4)no3)CC2)cc1,-18.9%,–,–
O=C1N[C@H](CC(=O)N2CCN(Cc3ccccc3)CC2)C(=O)Nc2ccccc21,7.44%,–,–
N#Cc1cccc(-c2c(C(=O)NCc3ccc(F)cc3)nc3sccn23)c1,-4.66% [at 172 µM],–,–

SMILES,"activity change, negative = cytotoxicity",Potency,outcome
C=CCN1CCN(C(=O)C2CCCN(C(=O)c3ccccc3)CCC(=O)NCC2)CC1 (stereo not given),4.32%,–,–
COC(=O)COc1cccn2c(=O)c(-c3cc(C)n(-c4ccc(C)cc4C)n3)c(C)nc12,-13.2%,–,–
COC(=O)[C@@H]1Cc2ncn(Cc3ccc(OC)cc3)c2CN1S(C)(=O)=O,-6.58% [at 172 µM],–,–
COc1cccc(-c2ccnc3nc(Cc4cc(F)cc(F)c4)nn23)c1,–,39.8 µM (active),–
CNC(=O)CN(C)C(=O)[C@@H]1CN(c2ncccn2)C[C@H]1COC,-1.47%,–,–
Cc1ncccc1C(=O)N1CCC2(CC1)CC(CO)N(C(=O)c1ccccc1)C2 (stereo not given),-21.8%,–,–
COCCNC(=O)CN1C(=O)NC2(CCC(C(C)(C)C)CC2)C1=O (stereo not given),–,–,inactive
COc1ccc(CN2C[C@H](O)C[C@H]2c2nc(-c3ccc4c(c3)OCO4)no2)c(OC)c1OC,-15.4%,–,–
COc1ccc(S(=O)(=O)N2CCC(N(C(=O)C3CC3)C3CCOCC3)CC2)cc1,0.262%,–,–
CN1CC(C(=O)NCc2ccccc2)NC1=O (stereo not given),–,–,inactive [at 172 µM]
NC(=O)CCNC(=O)C1=C[C@@H](NC(=O)Nc2ccccc2Br)[C@@H](O)[C@H](O)C1,–,inactive,–
CNC(=O)c1cc(C)nc2onc(C3CCCN3C(=O)C3CCCC3)c12 (stereo not given),-7.89%,–,–
CCN(CC)C(=O)N1CCCC(c2nc(CCOCC3CCOCC3)no2)C1 (stereo not given),-24%,–,–
COc1ccc(-c2nc(C)nc3c2CN([S+](C)(=O)[O-])CC3)cc1,2.07%,–,–
CN(C)C(C(=O)N1CCC(N2CCSCC2)CC1)c1cccc(F)c1 (stereo not given),2.08%,–,–
COC(=O)N1CCC2(CC1)C(=NC1CCCC1)NC(=O)N2c1cc(F)cc(F)c1,-4.97%,–,–
COc1ccc(-c2ccc3ncn(Cc4ccccc4)c(=O)c3n2)cc1OC,-29% [at 172 µM],–,–
CN(CCCNC1CCC2(CCNCC2)CC1)c1ccccc1,–,79.4 µM (active),–
COc1cccc(C(=O)N2C(C(=O)NC3CC3)COC23CCN(C(=O)c2ccc(F)cc2)CC3)c1 (stereo not given),-9.44%,–,–
OC1CC(c2cc(N3CCC(c4nnc5n4CCCCC5)CC3)ncn2)C1 (stereo not given),2.4%,–,–
